Reference: PubChem BioAssay (NCI)
Compounds without any hit were thinned out: in the full panel of roughly 83,000, 20% have a hit.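 Growth was measured after 48 h exposure to one concentration of compound in 96-well plates. Values under 10 count as active.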 Unmarked numbers belong to inactive results. Active and inactive are the calls of the source.

How the values were obtained:
Assay in all cases: NCI-60 one-dose screen, 48 h (100 = growth as untreated, 0 = no growth, -100 = all killed)
Settings in all cases: 10 µM unless noted
NCI-H23 lung = tested on: NCI-H23 lung
NCI-H226 lung = tested on: NCI-H226 lung
NCI-H322M lung = tested on: NCI-H322M lung
HOP-62 NSCLC = tested on: HOP-62 NSCLC
NCI-H460 lung = tested on: NCI-H460 lung
HOP-92 NSCLC = tested on: HOP-92 NSCLC
NCI-H522 lung = tested on: NCI-H522 lung
A549/ATCC NSCLC = tested on: A549/ATCC NSCLC
786-0 renal = tested on: 786-0 renal
COLO 205 colon = tested on: COLO 205 colon
DU-145 prostate = tested on: DU-145 prostate
K-562 leukemia = tested on: K-562 leukemia
MALME-3M melanoma = tested on: MALME-3M melanoma
MDA-MB-231 breast = tested on: MDA-MB-231 breast
RXF 393 renal = tested on: RXF 393 renal
SF-268 CNS = tested on: SF-268 CNS
SF-295 CNS = tested on: SF-295 CNS
SF-539 CNS = tested on: SF-539 CNS
UACC-257 melanoma = tested on: UACC-257 melanoma
M14 melanoma = tested on: M14 melanoma

Row | SMILES | growth (NCI-H23 lung) | growth (NCI-H226 lung) | growth (NCI-H322M lung) | growth (HOP-62 NSCLC) | growth (NCI-H460 lung) | growth (HOP-92 NSCLC) | growth (NCI-H522 lung) | growth (A549/ATCC NSCLC) | growth (786-0 renal) | growth (COLO 205 colon) | growth (DU-145 prostate) | growth (K-562 leukemia) | growth (MALME-3M melanoma) | growth (MDA-MB-231 breast) | growth (RXF 393 renal) | growth (SF-268 CNS) | growth (SF-295 CNS) | growth (SF-539 CNS) | growth (UACC-257 melanoma) | growth (M14 melanoma)
1 | C=C(C)[C@@H]1CC[C@]2(COC3CCCCO3)CC[C@]3(C)[C@H](CC[C@@H]4[C@@]5(C)C=C(C=O)C(=O)C(C)(C)[C@@H]5CC[C@]43C)[C@@H]12 (stereo not given in full) | -58.9% (active) | 1.68% (active) | 8.97% (active) | -68% (active) | -47.2% (active) | -91.6% (active) | -75% (active) | -63.5% (active) | -86.2% (active) | -32% (active) | -94.3% (active) | -24.9% (active) | -75.4% (active) | -37.7% (active) | -85.7% (active) | -67.1% (active) | -95.5% (active) | -74.3% (active) | -28.5% (active) | -62.9% (active)
2 | O=c1cc(-c2ccccc2)nc(SCc2nc3cc(Cl)c(Cl)cc3[nH]2)[nH]1 | 90.9% | 101% | 90.7% | 93.2% | 111% | 104% | 85.3% | 114% | 96.7% | 108% | 106% | 88.8% | 103% | 102% | 107% | 101% | 102% | 94.3% | 103% | 104%
3 | COc1ccc(/C=C2\c3cc(OC)c(OC)c(OC)c3CC[C@@H]2O)cc1F | 37.3% | 58.1% | 66.3% | 32.6% | 13.8% | 38.2% | -32.5% (active) | 16.7% | 34.7% | 2.26% (active) | 19.5% | 13.4% | 70.2% | 28.8% | 8.31% (active) | 53.9% | 17% | 1.44% (active) | 39% | 5.42% (active)
4 | COc1cc2c(c(OC)c1OC)C(=O)CC(c1cccc(C(=O)Nc3ccc(C#N)cc3)c1)O2 (stereo not given) | 78.7% | 46.9% | 90.8% | 91.5% | 89.3% | 64.6% | 46.8% | 87.4% | 90.4% | 85.8% | 88% | 42.2% | 96.9% | 73.5% | 99.7% | 88.9% | 77% | 93% | 82.4% | 72.1%
5 | N#Cc1ccccc1-c1ccc(CN2C(=O)S/C(=C\c3ccc(Br)cc3)C2=O)cc1 | 96.6% | 86.9% | 101% | 94.8% | 106% | 94.6% | 94.8% | 97.3% | 99.3% | 111% | 105% | 93.8% | 96.8% | 95.9% | 104% | 99.4% | 93.1% | 99.7% | 92.3% | 98.2%
6 | CCOC(=O)CC[C@H](NC(=O)c1ccc(N(C)Cc2cnc3nc(N)nc(N)c3n2)c2ccccc12)C(=O)OCC | 25.5% | 72.6% | 46.3% | 29.4% | 13.8% | 51.7% | 22.4% | 9.28% (active) | 27.5% | 36.9% | 28.3% | 18.8% | 62.1% | 59.4% | 48.7% | 32.9% | 24.3% | 26.1% | 25.3% | 23%
7 | COc1ccccc1/C=C/C(=O)Nc1ccc(F)cc1 | 88.2% | 98% | 104% | 88.7% | 102% | 86.8% | 72.4% | 92.9% | 97.7% | 101% | 98.6% | 84.8% | 95.9% | 88.6% | 102% | 99.7% | 96% | 101% | 99.4% | 96.7%
